Results: PubChem BioAssay AID1209 (Sanford-Burnham Center for Chemical Genomics, 2008)
In all, about 190,000 compounds went through this assay and about 810 (0.43%) were called active. Cut-off read from the data, not from the text of the source: active = inhibition above about 50%; inactive = the rest. For the sample, actives were picked, then their nearest neighbours and some compounds at random.

target: Mannose-6-phosphate isomerase (Homo sapiens) (UniProt P34949); assay: inhibitors of human PMI, primary screen, biochemical, fluorescence intensity, coupled assay (AID 1209); details: purified PMI enzyme, at 20 µM, hits give high values;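 note: plate controls were DMSO vehicle for no effect and wells lacking substrate for full effect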
Sequence (P34949 whole entry, looked up): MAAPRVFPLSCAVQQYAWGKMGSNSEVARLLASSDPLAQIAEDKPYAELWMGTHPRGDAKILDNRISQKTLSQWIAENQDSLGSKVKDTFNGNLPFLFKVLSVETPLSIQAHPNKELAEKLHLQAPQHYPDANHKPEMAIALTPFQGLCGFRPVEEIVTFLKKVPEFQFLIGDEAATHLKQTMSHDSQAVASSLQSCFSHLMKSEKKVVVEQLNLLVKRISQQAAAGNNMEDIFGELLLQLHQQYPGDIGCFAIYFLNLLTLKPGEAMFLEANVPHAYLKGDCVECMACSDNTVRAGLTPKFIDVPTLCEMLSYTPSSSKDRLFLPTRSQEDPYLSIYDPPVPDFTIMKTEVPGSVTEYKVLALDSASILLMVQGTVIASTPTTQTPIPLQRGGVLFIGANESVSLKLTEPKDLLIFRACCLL

| Structure (SMILES) | inhibition |
| --- | --- |
| S=C(Nc1ccc(Cl)cc1)Nc1ccc2cn[nH]c2c1 | 23.6% (inactive) |
| CC[n+]1c(/C=C/Nc2ccccc2)oc2ccccc21 | 1.7% (inactive) |
| CN(C)NC(=S)Nc1ccc2nc(-c3ccccn3)c(-c3ccccn3)nc2c1 | -8.4% (inactive) |
| O=C(NCCc1c[nH]c2ccccc12)c1cccc(S(=O)(=O)Nc2ccccc2Cl)c1 | 20.2% (inactive) |
| COc1cc(/C=C2\SC(c3ccc(C)cc3)=NC2=O)cc(OC)c1O | 26.7% (inactive) |
| COc1cccc(NC(=O)c2cccnc2)c1 | 8.6% (inactive) |
| CCOc1ccc(CNC(=O)CCCOc2cc(=O)n(C)c3ccccc23)cc1 | -6.3% (inactive) |
| O=C1NC(=O)/C(=C/c2ccc(O)cc2)S1 | -8.7% (inactive) |
| O=C(COC(=O)c1ccccc1NC(=O)C1CC1)c1ccc2c(c1)OCCO2 | 20.7% (inactive) |
| OCCN(CCO)c1ccc(C(c2ccccc2Cl)c2ccc(N(CCO)CCO)cc2Cl)c(Cl)c1 | 22.1% (inactive) |
| Cc1cc(C)cc(NC(=S)Nc2cccc3cnccc23)c1 | 66.2% (active) |
| CN(C)/C=C(\C(=O)c1ccc(F)cc1F)c1nnnn1-c1ccccc1 | -3.7% (inactive) |
| O=[N+]([O-])c1ccc(O)c2cccnc12 | -10.1% (inactive) |
| O=C(Nc1cc(N2CCOCC2)ncn1)NC1(C(F)(F)F)Oc2ccccc2O1 | 35.5% (inactive) |
| COc1ccc(CC2(C)OC(c3ccc(Cl)cc3)=NN2C(C)=O)cc1 (stereo not drawn) | 19% (inactive) |
| Clc1ccc(/C=N/Nc2ccccn2)cc1 | -8.3% (inactive) |
| C=CCSc1nnc(C)n1-c1ccc(Cl)cc1 | 21.9% (inactive) |
| COCc1[nH]nc2c1C(c1ccc(OC)cc1)C(C#N)=C(N)O2 (stereo not drawn) | 21.3% (inactive) |
| Cc1ccc(S(=O)(=O)/N=C(/c2ccc(F)cc2)N2CCCC2)cc1 | 7.2% (inactive) |
| CCCCNC(=O)c1sc(=S)n2c1[nH]c(=O)c1ccccc12 | 16.1% (inactive) |
| O=C(NC(NC(=O)c1ccccc1)c1ccccc1)c1ccccc1 | -8.6% (inactive) |

| Structure (SMILES) | inhibition |
| --- | --- |
| NC(=S)Nn1c(CCC(=O)O)ccc1-c1ccccc1 | 14.4% (inactive) |
| O=C(CSc1nnnn1-c1cccc2ccccc12)NC(C(=O)O)(c1ccccc1)c1ccccc1 | -9.3% (inactive) |
| O=C(CSc1ccc(-c2ccccn2)nn1)c1ccccc1 | -14.4% (inactive) |
| O=C1NCCCC2c3c(cc(Br)c(O)c3Br)OC12N1CCCCC1 (stereo not drawn) | 24.7% (inactive) |
| C=CCn1c2[n+](c3ccccc3c1=O)CCCCC2 | 66.2% (active) |
| COc1ccccc1NC(=O)Cn1cnc2c(oc3ccccc32)c1=O | 4.7% (inactive) |
| CCc1sc(C(=O)Nc2ccsc2C(=O)OC)cc1Br | -4.6% (inactive) |
| CC1(C)C2CCC1(CS(=O)(=O)N1CCOCC1)C(=O)C2 (stereo not drawn) | 7.9% (inactive) |
| CCCN1CCC(NC(=O)CCc2nnc(Cc3cc(OC)ccc3OC)o2)CC1 | 7.2% (inactive) |
| Cc1cc(C(=O)Nc2ccc(C(=O)O)cc2)c(-c2ccccc2)o1 | 4% (inactive) |
| Cc1ccc(C)n1-c1ncn[nH]1 | 5.2% (inactive) |
| CCCN1C2CCCC1CC(NC(=S)Nc1cc(C)cc(C)c1)C2 (stereo not drawn) | 7.1% (inactive) |
| CCn1nc(CC(=O)Nc2nnc(CC(=O)N3CCOCC3)s2)c2ccccc2c1=O | 5.5% (inactive) |
| S=C(NCCCn1ccnc1)Nc1ccc(Cl)cc1Cl | 5.5% (inactive) |
| CNCc1ccccc1Sc1ccc(O)c(O)c1 | 74.9% (active) |
| CCN(CC)S(=O)(=O)c1cccc(C(=O)N/N=C/c2cccc(O)c2O)c1 | 20% (inactive) |
| c1ccc(-c2nnc3sc(CN4CCC5(CC4)OCCO5)cn23)cc1 | 10.9% (inactive) |
| COc1ccc(CCNC(=O)CSc2ccc3ccccc3c2)cc1OC | 1.7% (inactive) |
| CCOc1ccc(N2C(=O)CC(N(CCc3ccc(OC)c(OC)c3)C(=S)Nc3ccccc3)C2=O)cc1 (stereo not drawn) | 19.8% (inactive) |
| O=C(COC(=O)C(Cc1ccccc1)NC(=O)c1ccccc1)c1ccccc1 (stereo not drawn) | 6.8% (inactive) |
| c1ccc2[nH]c(N3CCOCC3)nc2c1 | -5% (inactive) |

| Structure (SMILES) | inhibition |
| --- | --- |
| Cc1ccc(S(=O)(=O)N(C)C)cc1NC(=S)Nc1ccc2cn[nH]c2c1 | 55.4% (active) |
| O=C(COC(=O)c1cccnc1Cl)NCC1CCCO1 (stereo not drawn) | -1.2% (inactive) |
| Oc1ccccc1/C=C/c1noc(-c2ccccc2O)n1 | -7% (inactive) |
| O=C(NC1CCSC1=O)C1CCCCC1 (stereo not drawn) | -2.2% (inactive) |
| COc1ccc(N=C2SC(C(=O)N3CCN(c4ccccc4)CC3)CC(=O)N2C)cc1 (stereo not drawn) | 5% (inactive) |
| N#CCc1c(C#N)c(N)nc(N2CCN(c3ccc(F)cc3)CC2)c1C#N | 2.2% (inactive) |
| COc1ccc(NS(=O)(=O)c2ccc(N3CCCC3)c(NC(=S)Nc3cccc(C)c3C)c2)cc1 | 78.9% (active) |
| CC(C)CC(C(=O)Nc1ccc2c(c1)OCCO2)N1C(=O)c2ccccc2C1=O (stereo not drawn) | -13.9% (inactive) |
| CCN=c1scc(-c2cccs2)n1/N=C/c1cc(OC)ccc1O | -5% (inactive) |
| CC[n+]1c(/C=C/C=C/N(C(C)=O)c2ccccc2)sc2cc(OC)ccc21 | -17.8% (inactive) |
| COc1ccc(C(=O)OCC(=O)NCCCc2ccccc2)cc1[N+](=O)[O-] | 9.8% (inactive) |
| Cc1ccc(C(C)(C)C)cc1S(=O)(=O)NC(=O)c1ccccc1 | -10.8% (inactive) |
| CC(C)CC(c1nnnn1Cc1ccc2c(c1)OCO2)N1CCC(C(N)=O)CC1 (stereo not drawn) | 7.2% (inactive) |
| CC(=O)c1c(O)c(C)c(-c2ccccc2)n(-c2ccccc2)c1=O | 2.2% (inactive) |
| CC(C)=CC(=O)OCC(=O)Nc1ccc(Cl)cn1 | 7% (inactive) |
| Nc1c(NC2CCCCC2)c2ccccc2oc1=O | 9.2% (inactive) |
| CCc1ccccc1NC1c2ccccc2C(=O)N1c1cc(C)ccn1 (stereo not drawn) | -2.8% (inactive) |
| CC1CCN(Cc2c(O)ccc3c(=O)c(-c4nc5ccccc5s4)c(N)oc23)CC1 | 11.2% (inactive) |
| CCCn1nnnc1NC(=O)c1ccc(C)cc1Cl | 54.4% (active) |
| Cc1cccc(C)c1OCc1nnc(NC(=O)CSc2ccc(Cl)cc2)s1 | 9.2% (inactive) |
| O=C(COc1ccc(C(=O)NCCc2ccccc2)cc1)Nc1ccccc1 | 9.8% (inactive) |
